Results: PubChem BioAssay (EPA / NIEHS)
Inconclusive results are not listed. Calls of active or inactive are those of the source. How the source made its calls, unless noted: active means hit-call score of the fitted dose curve at least 0.9, where 1 is the maximum; inactive means score below 0.9.

How the values were obtained:
[1] = CCTE_Shafer_MEA_dev_interburst_interval_mean: CCTE's Neural Network Formation Assay for Mean Interburst Interval, Shafer Lab (AID 2284046);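 further: well-mean interburst interval of bursting electrodes as AUC over four recording days; curve fitted for decrease in interburst interval relative to DMSO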
Procedure, shortened: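 Rat cortical neurons, 1.5 x 10^5 cells/well, 48-well MEA; compound from day 0 through DIV 12, media and treatment renewed DIV 5/9. Recordings DIV 5, 7, 9, 12; well-mean interburst interval → trapezoidal AUC, loss direction vs DMSO.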

[2] = CCTE_Shafer_MEA_dev_inter_network_spike_interval_mean: CCTE's Neural Network Formation Assay for Mean Inter-network Spike Interval, Shafer Lab (AID 2284047)
Procedure, shortened: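 Primary rat cortical neurons on PEI-coated 48-well MEAs (16 electrodes/well) were exposed from plating day 0 to DIV 12, with dosing renewed at DIV 5 and 9. Recordings at DIV 5, 7, 9, 12 were collapsed by trapezoidal AUC, loss-of-signal fit vs DMSO.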

[3] = CCTE_Shafer_MEA_dev_network_spike_number: CCTE's Neural Network Formation Assay for Number of Network Spikes, Shafer Lab (AID 2284048);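 further: synchronized bursts across electrodes counted on days 5 7 9 12 and integrated as AUC; fit as a loss of signal meaning fewer network spikes than DMSO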
Procedure, shortened: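 Primary rat cortical neurons on PEI/laminin 48-well MEA plates, dosed from plating day 0 for 12 days, renewed at DIV 5 and 9. Network spike counts recorded DIV 5, 7, 9, 12, collapsed as trapezoidal AUC; DMSO baseline.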

[4] = CCTE_Shafer_MEA_dev_network_spike_peak: CCTE's Neural Network Formation Assay for Mean Number of Electrodes in Network Spike, Shafer Lab (AID 2284049);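 further: fitted for loss of signal meaning fewer electrodes in network spikes than DMSO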
Procedure, shortened: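 Network-spike peak electrode count from recordings on days 5, 7, 9 and 12 was combined as trapezoidal area under the curve. Rat cortical cultures were treated continuously from plating, with compound renewed at each feed (DIV 5, 9); fits versus DMSO.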

[5] = CCTE_Shafer_MEA_dev_spike_duration_mean: CCTE's Neural Network Formation Assay for Mean Spike Duration, Shafer Lab (AID 2284051);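 further: mean network spike duration pooled as area under curve over DIV 5 to 12 recordings; potency for a decrease in mean network spike duration versus DMSO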
Procedure, shortened: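 Rat cortical primary cultures, 48-well MEA (16 electrodes/well); compound from plating, renewed DIV 5, 9. Network spike duration (AxIS adaptive detector) recorded DIV 5/7/9/12, combined as trapezoidal AUC; loss direction vs DMSO.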

[6] = CCTE_Shafer_MEA_dev_network_spike_duration_std: CCTE's Neural Network Formation Assay for Standard Deviation of Network Spike Duration, Shafer Lab (AID 2284052);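 further: area under curve of spike duration SD across recording days 5 to 12; hits are decreases in network spike duration SD versus DMSO vehicle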
Procedure, shortened: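 Rat cortical cultures, 1.5 x 10^5 cells/well, exposed continuously from plating to DIV 12 with media/compound renewal at DIV 5, 9. Spontaneous activity recorded DIV 5/7/9/12, AxIS adaptive spike detector; AUC across days; negative direction vs DMSO.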

[7] = CCTE_Shafer_MEA_dev_per_network_spike_spike_number_mean: CCTE's Neural Network Formation Assay for Mean Number of Spikes in a Network Spike, Shafer Lab (AID 2284053);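 further: fitted as decrease in spikes per network spike relative to DMSO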
Procedure, shortened: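 Rat cortical primary cultures on 48-well MEA; compound from day 0, re-dosed with full media change DIV 5, 9. Recorded DIV 5, 7, 9, 12; spikes in 0.05 s window at network-spike peak ÷ total network spikes; AUC; loss vs DMSO.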

[8] = CCTE_Shafer_MEA_dev_per_network_spike_spike_percent: CCTE's Neural Network Formation Assay for Percent of Spikes in a Network Spike, Shafer Lab (AID 2284054)
Procedure, shortened: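 Rat primary cortical neurons were grown on 48-well MEA plates (16 electrodes/well), exposed from plating day 0 through day 12, with treatment renewed on DIV 5 and 9. Percent of spikes within 0.05 s network-spike peaks was measured, summarised as AUC across days 5, 7, 9, 12.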

[9] = CCTE_Shafer_MEA_acute_AB: CCTE's Alamar Blue Assay for Cytotoxicity in the Neural Acute Assay, Shafer Lab (AID 2284069; active means hit-call score of the fitted dose curve at least 0.9, where 1 is the maximum;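 further: active compounds lower the viability signal compared with DMSO wells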)
Procedure, shortened: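 Read-out: resazurin fluorescence (ex 544, em 590 nm) after CTB reagent at 1:6 dilution in fresh media. Cells: primary rat cortical neuron networks, DIV 13 or 15, chemically exposed on MEA plates; DMSO as negative control/baseline.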

[10] = CCTE_Shafer_MEA_acute_LDH: CCTE's Lactate Dehydrogenase Assay for Cytotoxicity in the Neural Acute Assay, Shafer Lab (AID 2284086; active means hit-call score of the fitted dose curve at least 0.9, where 1 is the maximum;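 further: active means LDH release rises above DMSO vehicle level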)
Procedure, shortened: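 Primary rat cortical neurons on 48-well MEA plates, treated on day 13 or 15 post-plating. After the 40-min recording with compound, medium LDH release was read by absorbance at 490 nm. Gain of signal was fitted against DMSO negative control.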

[11] = CCTE_Shafer_MEA_dev_mutual_information_norm: CCTE's Neural Network Formation Assay for Mutual Information Normalization, Shafer Lab (AID 2284091);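 further: mutual information between electrodes summarised as area under curve across four recording days; potency is for a decrease in mutual information relative to DMSO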
Procedure, shortened: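 Primary rat cortical neurons on PEI-coated 48-well MEA plates, 1.5 x 10^5 cells/well, exposed from day 0 through day 12 with re-dosing at DIV 5 and 9. Mutual information between electrodes recorded days 5, 7, 9, 12; trapezoidal AUC, loss-of-signal fit versus DMSO.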

[12] = CCTE_Shafer_MEA_dev_correlation_coefficient_mean: CCTE's Neural Network Formation Assay for Mean Correlation Coefficient, Shafer Lab (AID 2284093);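 further: well mean pairwise spike train correlation integrated as AUC over recording days 5 to 12; potency fitted for loss of correlation relative to DMSO vehicle wells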
Procedure, shortened: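 Rat cortical cultures, 1.5 x 10^5 cells/well, dosed from day 0 for 12 days. Spontaneous spikes recorded DIV 5/7/9/12; electrode-pair correlation coefficients averaged, AUC taken. Fit in loss direction vs DMSO.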

[13] = CCTE_Mundy_HCI_Cortical_Synap_Neur_Matur_NeuriteSpotCountPerNeuriteLength: CCTE's Synaptogenesis and Neurite Maturation Assay in rat cortical cells for Neurite Spot Count per Neurite Length, Mundy Lab (AID 2284210)
Procedure, shortened: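 Rat primary cortical cultures, AraC added at DIV 5 to suppress glia; chemical exposure from DIV 7 to DIV 12. Fixed cells stained for MAP2 and synaptophysin plus Hoechst; synaptophysin puncta per neurite length quantified by high-content imaging, relative to DMSO.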

[14] = CCTE_Mundy_HCI_Cortical_Synap_Neur_Matur_BPCount: CCTE's Synaptogenesis and Neurite Maturation Assay in rat cortical cells for Branch Point Count, Mundy Lab (AID 2284211)
Procedure, shortened: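 Branch point number is quantified by automated imaging of fluorescently labelled neurites and synapses in rat primary cortical neurons exposed from DIV 7 to DIV 12. Activity is analysed relative to DMSO negative control.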

[15] = CCTE_Mundy_HCI_Cortical_NOG_NeuriteCount: CCTE's Neurite Outgrowth Assay in rat cortical cells for Neurite Count, Mundy Lab (AID 2284212);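 further: cells fixed about two days after chemical exposure began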
Procedure, shortened: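 Neurite number per cell from high-content imaging of betaIII-tubulin immunostaining, with Hoechst nuclear counterstain.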

[16] = CCTE_Mundy_HCI_Cortical_NOG_NeuriteLength: CCTE's Neurite Outgrowth Assay in rat cortical cells for Neurite Length, Mundy Lab (AID 2284213)
Procedure, shortened: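 Neurite length was read by high-content imaging of βIII-tubulin-labelled neurites in rat primary cortical cultures. Activity was fitted relative to DMSO.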

[17] = CCTE_Mundy_HCI_Cortical_Synap_Neur_Matur_NeuriteLength: CCTE's Synaptogenesis and Neurite Maturation Assay in rat cortical cells for Neurite Length, Mundy Lab (AID 2284214)
Procedure, shortened: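 Rat primary cortical cells were plated, treated with AraC at DIV 5 to arrest glial growth, then chemical-dosed with media change at DIV 7 through DIV 12. Fixed cells stained for MAP2, synaptophysin and Hoechst; neurite length quantified by high-content imaging.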

[18] = CCTE_Mundy_HCI_Cortical_Synap_Neur_Matur_NeuriteSpotCountPerNeuron: CCTE's Synaptogenesis and Neurite Maturation Assay in rat cortical cells for Neurite Spot Count per Neuron Count, Mundy Lab (AID 2284215)
Procedure, shortened: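 Read-out: neurite-associated synaptophysin puncta per neuron, imaged by high-content analysis after MAP2, synaptophysin and Hoechst staining. Rat primary cortical cultures, dosed DIV 7 through DIV 12; DMSO served as baseline.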

[19] = CCTE_Mundy_HCI_Cortical_Synap_Neur_Matur_SynapseCount: CCTE's Synaptogenesis and Neurite Maturation Assay in rat cortical cells for Synapse Count, Mundy Lab (AID 2284218)
Procedure, shortened: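 Rat primary cortical cells in 96-well plates received AraC at DIV 5 and were dosed with chemicals at DIV 7 with media change, through DIV 12 (288.33 h). Synapses per neuron counted by high-content imaging of MAP2/synaptophysin/Hoechst staining, versus DMSO baseline.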

[20] = CCTE_Mundy_HCI_Cortical_Synap_Neur_Matur_NeuriteCount: CCTE's Synaptogenesis and Neurite Maturation Assay in rat cortical cells for Neurite Count, Mundy Lab (AID 2284222);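 further: exposure from day 7 to day 12 in vitro with readout at day 12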
Procedure, shortened: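 Primary rat cortical cells were plated, treated with AraC at DIV 5, then exposed to chemicals from DIV 7 through DIV 12. After fixation and immunostaining for MAP2 and synaptophysin, imaging quantified neurites, with DMSO as the negative control.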

[21] = CCTE_Mundy_HCI_Cortical_Synap_Neur_Matur_CellBodySpotCount: CCTE's Synaptogenesis and Neurite Maturation Assay in rat cortical cells for Cell Body Spot Count, Mundy Lab (AID 2284223)
Procedure, shortened: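 Read-out: cell body-associated synaptophysin puncta per neuron, imaged after MAP2, synaptophysin and Hoechst staining. Rat cortical cells, AraC DIV 5, chemical dosing DIV 7, fixation DIV 12. Activity fitted in positive direction relative to DMSO baseline.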

[22] = CCTE_Mundy_HCI_Cortical_NOG_NeuronCount: CCTE's Neurite Outgrowth Assay in rat cortical cells for Neuron Count, Mundy Lab (AID 2284236; active means hit-call score of the fitted dose curve at least 0.9, where 1 is the maximum;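 further: neurons counted by imaging betaIII-tubulin and Hoechst stained cortical cells; cells exposed to compound for about 48 hours before fixation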)
Procedure, shortened: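 Read-out: neuron number by high-content imaging of betaIII-tubulin (Alexa Fluor-488) and Hoechst-labelled rat primary cortical cells.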

[23] = CCTE_Mundy_HCI_Cortical_NOG_BPCount: CCTE's Neurite Outgrowth Assay in rat cortical cells for Branch Point Count, Mundy Lab (AID 2284237)
Procedure, shortened: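 Measured 50.33 h after dosing, this morphology endpoint uses rat primary cortical cultures labelled for betaIII-tubulin. Branch points are quantified by high-content imaging, with DMSO as negative control and baseline.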

[24] = CCTE_Mundy_HCI_hNP1_Casp3_7: CCTE's Caspase-Glo 3/7 Assay in human neuroprogenitor cells for Apoptosis, Mundy Lab (AID 2284240)
Procedure, shortened: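 Luminescent caspase-3/7 readout, 26.5 h post-dose, in human neural progenitor cells from WA09 embryonic stem cells. Cells grew 40–44 h at 37 °C, 5% CO2 before chemical addition. Activity analysed as signal increase over DMSO baseline.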

[25] = CCTE_Mundy_HCI_hNP1_CellTiter: CCTE's Cell Titer-Glo 2 Assay in human neuroprogenitor cells for Viability, Mundy Lab (AID 2284241; active means hit-call score of the fitted dose curve at least 0.9, where 1 is the maximum;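 further: a hit is a drop in ATP luminescence versus DMSO meaning reduced viability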)
Procedure, shortened: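 Viability read as luminescent ATP content (CellTiter-Glo, 30 min room temperature) twenty-four hours after dosing, relative to DMSO. Cells: WA09-derived hNP1 neuroprogenitors on poly-L-ornithine/laminin, plated 40 to 44 hours before chemical.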

[26] = CCTE_Mundy_HCI_iCellGluta_NOG_NeuronCount: CCTE's Neurite Outgrowth Assay in iCellGluta cells for Neuron Count, Mundy Lab (AID 2284340; active means hit-call score of the fitted dose curve at least 0.9, where 1 is the maximum;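 further: cells fixed about 48 h after compound addition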)
Procedure, shortened: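 Neuron count read by automated high-content imaging of Hoechst 33342 and betaIII-tubulin/Alexa Fluor-488 labelling in human iPSC glutamatergic neurons. Activity fitted relative to DMSO.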

Measured: AC50

CC1(C)[C@H](C=C(Cl)Cl)[C@@H]1C(=O)O[C@@H](C#N)c1cccc(Oc2ccccc2)c1
active: [3] 4.81 µM | [4] 8.44 µM | [5] 4.92 µM | [6] 4.6 µM | [7] 5.97 µM | [8] 15 µM | [11] 2.25 µM | [12] 4.79 µM | [25] 26 µM
inactive: all other assays above
